Hit rate of the full screen: of about 360,000 compounds, about 3,900 (1.1%) were called active. Many of the other results were omitted from the sample, so actives are more common in it than they were. A number with no mark means an inactive call.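 How the source made its calls: active means mean replicate inhibition score of at least 50 and every replicate individually at or above 50; inconclusive means only one of the two criteria met; inactive means mean below 50 and not all replicates reaching 50.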

This test can be described thus: blockers of JRFL envelope-mediated fusion – HeLa-JRFL effector, CEM21 target cells, luciferase, primary screen (AID 651610).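 Further: 0% = plate neutral controls and 100% = maraviroc near 300 nM.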 To be noted: HeLa-JRFL Env/CEM21 cell fusion, hits give high values; at 16.7 µM unless noted.
Regarding `CN(C)[C@@H]1C(=O)C(C(N)=O)=C(O)[C@@]2(O)C(=O)C3=C(O)c4c(O)ccc(Cl)c4[C@@H](O)[C@H]3C[C@@H]12`, the inhibition is 71.9% [at 12.3 µM] (active).
As for `C[C@H](CO)N1C[C@H](C)[C@@H](CN(C)S(=O)(=O)c2ccccc2)Oc2c(NC(=O)c3ccc(-c4nccs4)cc3)cccc2C1=O`, the inhibition was -55.7%.
For the compound `COc1ccccc1CNc1nc(Nc2ccccc2Cl)c2sccc2n1`, the inhibition was 20.5% [at 12.3 µM].
`C[C@@H]1CN([C@H](C)CO)C(=O)c2cc(NS(=O)(=O)c3ccccc3)ccc2O[C@H]1CN(C)C(=O)Nc1ccc2c(c1)OCO2`: the inhibition was -19.2%.
`COc1ccc(CN(C)C[C@H]2Oc3c(NS(=O)(=O)c4ccccc4)cccc3C(=O)N([C@@H](C)CO)C[C@H]2C)cc1`: the inhibition is 12%.
The same measure for `CC(=O)Nc1ccc(S(=O)(=O)N2CCN(C3CCCCCCC3)CC2)cc1`: -36.4% [at 12.3 µM].
`CCOc1ccc(NC(=O)CC2C(=O)N(c3ccccc3)C(=O)N2CCOC)cc1` (stereo not given): the inhibition was -3.16% [at 12.3 µM].
For `Cc1ccc(-c2csc(NC(=O)C3=COCCO3)n2)cc1C`, the inhibition is 55.4% [at 12.3 µM] (active).
The same measure for `Cn1c(C(=O)N2CCC(C(N)=O)CC2)cc2c(=O)n(C)c3ccccc3c21`: 0.068% [at 12.3 µM]; for `O=C(c1ccccc1)N1CCC(CC2CC(c3ccc(Cl)cc3)=NO2)(C(=O)NCC2CCCCC2)CC1` (stereo not given): -114% [at 12.3 µM].
The value for `COc1cccc(NC(=O)N[C@@H]2CC[C@H](CC(=O)Nc3ccccc3)O[C@@H]2CO)c1` was -24.4%; that for `CCCN(C)C[C@H]1Oc2ncc(-c3ccccc3OC)cc2C(=O)N([C@H](C)CO)C[C@@H]1C` was 16.3%; that for `O=C(NCc1ccccc1)[C@H]1CCCN1C(=O)[C@@H]1CCCN1C(=O)c1ccc(Cl)cc1Cl` was -35.2% [at 12.3 µM].
As to `CCOC(=O)c1c(NC(=O)C2(C)Cc3ccccc3C(=O)O2)sc2c1CCCC2` (stereo not given), the inhibition is 14.6% [at 12.3 µM].
The same measure for `Cc1cccc(NC(=O)c2nc[nH]c2C(=O)NCC(=O)OCc2ccccc2)c1`: 55.2% [at 12.3 µM] (active).
The same measure for `C[C@@H]1CCCCO[C@@H](CN(C)S(=O)(=O)c2ccc(F)cc2)[C@@H](C)CN([C@@H](C)CO)C(=O)c2cc(NC(=O)Nc3ccc4c(c3)OCO4)ccc2O1`: -5.81%.
The value for `COc1ccc(Cl)cc1NC(=O)CN(C)C(=O)c1cc2ccccc2cc1OC` was 26.5% [at 12.3 µM]; that for `O=C(CSc1ncnc2scc(-c3ccccc3)c12)NCc1ccc2c(c1)OCO2` was 22.4% [at 12.3 µM].
As for `Cc1ccc(NC(=O)NNC(=O)c2sccc2-n2cccc2)cc1`, the inhibition was -3.39% [at 12.3 µM].
For `O=C(N[C@H]1CC[C@@H](CCNC(=O)C2CCC2)O[C@@H]1CO)c1ccncc1`, the inhibition is 7.35%.
For the compound `C[C@@H]1CN([C@H](C)CO)C(=O)c2cccc(NS(C)(=O)=O)c2O[C@@H]1CN(C)C(=O)Nc1cccc2ccccc12`, the inhibition is -1.18%.
In the case of `C[C@@H]1CN([C@H](C)CO)C(=O)c2cc(NC(=O)Nc3ccc(C(F)(F)F)cc3)ccc2O[C@@H](C)CCCCO[C@@H]1CN(C)Cc1ccc(C(F)(F)F)cc1`, the inhibition was 32%.
`CCCCCCCCN1C(=O)[C@@H](CC(=O)NCCCC)C[C@@]2(C(=O)OC)C1=C[C@H](C(C)(C)C)O[C@@H]2C`: the inhibition is 39.6% [at 12.3 µM].
With `COc1ccc(CCN2C(=O)c3[nH]nc(-c4ccccc4O)c3C2c2ccc(C)cc2)cc1OC` (stereo not given), the inhibition was 101% [at 12.3 µM] (active).
With `C[C@H](CO)N1C[C@H](C)[C@@H](CN(C)S(=O)(=O)c2cccs2)OCCCC[C@H](C)Oc2ccc(NS(=O)(=O)c3ccccc3)cc2C1=O`, the inhibition is -0.163%.
The value for `COc1ccc2c3c([nH]c2c1)[C@H](CO)N(C(=O)c1ccccc1)CC31CN(C(=O)Nc2cccc(F)c2)C1` was 12.9%.
For the compound `CC1=C(C(=O)N2CCOCC2)CC(CC(=O)NCC2CCCCC2)C(=O)N1Cc1ccc(F)cc1` (stereo not given), the inhibition was 6.87% [at 12.3 µM].
Regarding `Cc1ccc(-c2noc(CSc3nnc(-c4ccncc4)n3-c3ccc(F)cc3)n2)cc1`, the inhibition was 62.8% [at 12.3 µM] (active).
The same measure for `CCCCCCOc1ccc(OC(=O)c2cccnc2)cc1`: 58.2% [at 12.3 µM] (active).
Consider `COc1ccc(/C=C2\SC(=S)N(CCC(=O)N3CCOCC3)C2=O)cc1OC`, for which the inhibition is 6.28% [at 12.3 µM].
For the compound `CCCCNc1cccc2c1S(=O)(=O)N[C@@H](C)CO2`, the inhibition is -0.896% [at 12.3 µM].
The same measure for `C[C@H]1CCCCO[C@@H](CN(C)Cc2ccc(C(=O)O)cc2)[C@@H](C)CN([C@@H](C)CO)C(=O)c2cc(NS(C)(=O)=O)ccc2O1`: 18.6%.
The value for `COc1ccc(S(=O)(=O)Nc2ccc3c(c2)C(=O)N([C@@H](C)CO)C[C@H](C)[C@@H](CN(C)C(=O)NC(C)C)OCCCC[C@H](C)O3)cc1` was 1.4%; that for `CC(C)C(C)NC(=O)COc1nc2ccccc2nc1N(C)C1CCCCC1` (stereo not given) was 17.4% [at 12.3 µM]; that for `O=C(c1ccccc1)N1CCN(c2cc(-c3ccccc3)nc3cc(-c4cccc(Cl)c4)nn23)CC1` was 57.4% [at 12.3 µM] (active).
The value for `O=S1(=O)c2c(cccc2N2CCCC2)O[C@H](COCc2ccccc2)CN1C1CC1` was -8.42% [at 12.3 µM]; that for `CCC(=O)N(C)C[C@H]1Oc2ncc(-c3ccccc3OC)cc2C(=O)N([C@H](C)CO)C[C@H]1C` was -7.79%; that for `COc1ccc(S(=O)(=O)N(C)C[C@@H]2OCCCC[C@H](C)Oc3ccc(NC(=O)NC4CCCCC4)cc3C(=O)N([C@H](C)CO)C[C@H]2C)cc1` was 20.2%.
Turning to `Cn1c(=O)c2c(nc(NCCc3ccccc3)n2Cc2ccccc2)n(C)c1=O`, the inhibition was 86.6% [at 12.3 µM] (active).
As to `O=C1C=C(c2ccnc3cc(Cl)ccc23)C[C@@H](c2ccc3c(c2)OCO3)C1`, the inhibition is 65.8% [at 12.3 µM] (active).
The value for `CCCOc1cccc(C(=O)NCCCNC(=O)c2cccnc2)c1` was 11.1% [at 12.3 µM].
Take `Cn1c(-c2sccc2OCc2cccc(C(F)(F)F)c2)n[nH]c1=S`: the inhibition was 63.4% [at 12.3 µM] (active).
On to `Cc1ccc(S(=O)(=O)N(C)C[C@@H]2Oc3ccc(NS(=O)(=O)c4cn(C)cn4)cc3C(=O)N([C@@H](C)CO)C[C@H]2C)cc1`, for which the inhibition was -17.6%.
For the compound `O=C(COc1ccccc1Cl)N1N=C(c2cccs2)CC1c1ccco1` (stereo not given), the inhibition is -7.8% [at 12.3 µM].
As to `Cn1c(CNC(=O)c2ccco2)nnc1SCC(=O)N1CCN(c2ccccc2)CC1`, the inhibition was -10.4% [at 12.3 µM].
